PubChem BioAssay
Active and inactive are the calls of the source. Unless noted, no rule for the calls is given here.

Key:
[1] = system: Wnt5a (protein binding on small-molecule microarray); test: small molecules binding Wnt5a protein – biophysical, small-molecule microarray, 635/667 nm fluorescence, primary screen (AID 1142); details: 635 nm fluorescence, higher = more signal;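 also: fluorescence read at 667 nm with signal to noise per printed feature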
[2] = ATP-based viability of Huh7 replicon cells – cell-based, CellTiter-Glo luminescence, basal, 48 h, cytotoxicity control for HCV replication inhibitor project, primary screen (AID 1143); details: higher = more signal, called active from +8 up or from −8 down;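 also: Huh7 hepatoma cells carrying a hepatitis C replication reporter with no stimulus; test concentration not given here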
[3] = Pseudomonas biofilm growth suppression – PAO1 strain, BacTiter-Glo luminescence, LB-PBS, primary screen (AID 1144); details: P. aeruginosa PAO1 biofilm, 12 h, higher = more signal
[4] = basal CRE-LacZ reporter activity in PC12 – cell-based, unstimulated, primary screen (AID 1145); details: no forskolin, luminescence, 4.5 h, higher = more signal, called active from +8 up or from −8 down
[5] = forskolin-driven CRE-LacZ activity in PC12 – cell-based, CRE-LacZ reporter, forskolin-stimulated, primary screen (AID 1146); details: luminescence, 4.5 h, higher = more signal, called active from +8 up or from −8 down;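 also: PC12 cells with 6xCRE LacZ reporter stimulated by forskolin 10 µM; beta-galactosidase reporter signal reflecting CREB driven transcription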
[6] = molecular target: Streptavidin (Streptomyces avidinii) (UniProt P22629); test: compounds binding control protein streptavidin – biophysical, small-molecule microarray, 635/667 nm fluorescence, artefact control for SMM compound annotation, primary screen (AID 1147); details: higher = more signal;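 also: signal reflects streptavidin binding to arrayed compounds as a control protein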
Chain of Streptavidin (Streptomyces avidinii) (P22629 whole entry, looked up): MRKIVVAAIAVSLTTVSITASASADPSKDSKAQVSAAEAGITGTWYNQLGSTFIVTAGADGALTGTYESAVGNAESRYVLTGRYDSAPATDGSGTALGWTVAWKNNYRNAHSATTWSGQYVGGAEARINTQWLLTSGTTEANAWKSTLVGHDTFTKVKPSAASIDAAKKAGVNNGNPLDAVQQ

[7] = probe aInhba binding on compound microarray – biochemical, small-molecule microarray, 635/667 nm fluorescence, primary screen (AID 1148); details: higher = more signal;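 also: score merges 667nm spot fluorescence with signal-to-noise for antibody binding to printed compounds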
Torsin-1A (Homo sapiens) [8] = molecular target: Torsin-1A (Homo sapiens) (UniProt O14656); test: TOR1A wild-type binding on microarray – cell lysate, small-molecule microarray, lysate, 635/667 nm, primary screen (AID 1149); details: COS7 hTOR1A-WT lysate, 635 nm fluorescence, higher = more signal
Chain of Torsin-1A (Homo sapiens) (O14656 whole entry, looked up): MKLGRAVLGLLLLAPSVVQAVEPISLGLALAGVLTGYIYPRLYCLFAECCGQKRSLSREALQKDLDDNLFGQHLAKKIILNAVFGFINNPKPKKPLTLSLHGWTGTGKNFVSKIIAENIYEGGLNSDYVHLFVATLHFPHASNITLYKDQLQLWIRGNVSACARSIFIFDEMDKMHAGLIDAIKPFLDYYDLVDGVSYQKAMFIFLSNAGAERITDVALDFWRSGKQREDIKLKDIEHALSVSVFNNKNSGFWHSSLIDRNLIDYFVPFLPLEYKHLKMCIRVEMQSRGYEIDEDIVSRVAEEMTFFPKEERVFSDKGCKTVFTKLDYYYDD

Torsin-1A (Homo sapiens) [9] = molecular target: Torsin-1A (Homo sapiens) (UniProt O14656); test: torsin A mutant lysate binding on microarrays – cell lysate, small-molecule microarray, COS7 lysate, 635/667 nm fluorescence, primary screen (AID 1150); details: COS7 hTOR1A mutant lysate, 635 nm fluorescence, higher = more signal;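 also: score pools 667 nm emission and signal to noise measuring lysate protein binding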
[10] = system: Sonic hedgehog protein (Shh); test: Sonic hedgehog microarray binding compounds – biochemical, small-molecule microarray, 635/667 nm fluorescence, primary screen (AID 1151); details: 635 nm fluorescence, higher = more signal;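 also: Shh protein binding to compounds spotted on small-molecule microarray slides; score combines spot fluorescence intensity with signal-to-noise across triplicate slides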
[11] = optical density shifts of acrAB sulA E. coli – strain DRC41, OD650, 48 h, E. coli filamentation inducer project, primary screen (AID 1152); details: higher = more signal, called active from +8 up or from −8 down;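 also: E. coli MC1000 strain DRC41 lacking acrAB efflux pump and sulA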
[12] = probe aLefty1 binding on compound microarray – biochemical, small-molecule microarray, 635/667 nm fluorescence, primary screen (AID 1153); details: higher = more signal;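 also: score merges spot fluorescence with signal-to-noise ratio from the scanned slide images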
[13] = plasmodial surface anion channel blockers, osmotic lysis – cell-based, P. falciparum Indochina, OD700, 1 h, primary screen (AID 1154); details: P. falciparum Indochina infected RBC osmotic lysis, higher = more signal, called active from +8 up or from −8 down
[14] = plasmodial surface anion channel blockers, osmotic lysis – cell-based, P. falciparum Indochina, OD700, 2 h, primary screen (AID 1155);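 also: lysis reports solute entry through the parasite surface anion channel PSAC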; details: P. falciparum Indochina infected erythrocytes, higher = more signal, called active from +8 up or from −8 down
[15] = changes in parasitized red cell lysis, either direction – P. falciparum Indochina, OD700, 3 h, PSAC antagonist project, primary screen (AID 1156); details: P. falciparum-infected erythrocytes, osmotic lysis, higher = more signal, called active from +8 up or from −8 down
[16] = plasmodial surface anion channel blockers, osmotic lysis – cell-based, P. falciparum Indochina, OD700, 18 h, primary screen (AID 1157); details: P. falciparum Indochina infected erythrocytes, osmotic lysis OD700, 18 h; higher = more signal, called active from +8 up or from −8 down
[17] = S6 kinase pathway phospho-S6 level changes – cell-based, A549, cytoblot, luminescence, serum-stimulated, primary screen (AID 1158); details: 5 h, higher = more signal;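 also: serum-stimulated A549 lung adenocarcinoma cells; signal is phosphorylated S6 detected by cytoblot immunostaining with HRP secondary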
[18] = molecular target: NADPH oxidase 2 (Homo sapiens) (UniProt P04839); test: compounds shifting NOX2 Amplex Red fluorescence – cell-based, HEK293-NOX2, PMA-stimulated, NOX inhibitor project, primary screen (AID 1159); details: 45 min, higher = more signal, called active from +8 up or from −8 down; also: test concentration not given here
Chain of NADPH oxidase 2 (Homo sapiens) (P04839 whole entry, looked up): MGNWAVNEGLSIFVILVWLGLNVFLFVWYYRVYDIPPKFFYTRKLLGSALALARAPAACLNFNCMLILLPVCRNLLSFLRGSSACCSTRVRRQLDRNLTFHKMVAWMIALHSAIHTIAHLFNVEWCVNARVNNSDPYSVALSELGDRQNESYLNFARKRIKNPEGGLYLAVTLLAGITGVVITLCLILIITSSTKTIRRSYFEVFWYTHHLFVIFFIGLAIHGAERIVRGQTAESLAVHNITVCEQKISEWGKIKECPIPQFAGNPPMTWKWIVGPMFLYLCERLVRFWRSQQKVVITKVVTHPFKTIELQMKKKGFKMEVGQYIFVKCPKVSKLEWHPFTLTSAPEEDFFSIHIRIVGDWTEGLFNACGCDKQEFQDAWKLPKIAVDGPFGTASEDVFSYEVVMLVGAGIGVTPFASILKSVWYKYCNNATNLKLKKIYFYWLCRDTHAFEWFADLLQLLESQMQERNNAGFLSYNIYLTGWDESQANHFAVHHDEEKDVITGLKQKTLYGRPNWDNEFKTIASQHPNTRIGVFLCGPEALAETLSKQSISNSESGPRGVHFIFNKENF

[19] = molecular target: NADPH oxidase 4 (Homo sapiens) (UniProt Q9NPH5); test: compounds shifting NOX4 Amplex Red fluorescence – cell-based, HEK293-NOX4, tetracycline-induced, NOX inhibitor project, primary screen (AID 1160); details: HEK293-NOX4, Amplex Red H2O2 fluorescence, 45 min; higher = more signal, called active from +8 up or from −8 down
Chain of NADPH oxidase 4 (Homo sapiens) (Q9NPH5 whole entry, looked up): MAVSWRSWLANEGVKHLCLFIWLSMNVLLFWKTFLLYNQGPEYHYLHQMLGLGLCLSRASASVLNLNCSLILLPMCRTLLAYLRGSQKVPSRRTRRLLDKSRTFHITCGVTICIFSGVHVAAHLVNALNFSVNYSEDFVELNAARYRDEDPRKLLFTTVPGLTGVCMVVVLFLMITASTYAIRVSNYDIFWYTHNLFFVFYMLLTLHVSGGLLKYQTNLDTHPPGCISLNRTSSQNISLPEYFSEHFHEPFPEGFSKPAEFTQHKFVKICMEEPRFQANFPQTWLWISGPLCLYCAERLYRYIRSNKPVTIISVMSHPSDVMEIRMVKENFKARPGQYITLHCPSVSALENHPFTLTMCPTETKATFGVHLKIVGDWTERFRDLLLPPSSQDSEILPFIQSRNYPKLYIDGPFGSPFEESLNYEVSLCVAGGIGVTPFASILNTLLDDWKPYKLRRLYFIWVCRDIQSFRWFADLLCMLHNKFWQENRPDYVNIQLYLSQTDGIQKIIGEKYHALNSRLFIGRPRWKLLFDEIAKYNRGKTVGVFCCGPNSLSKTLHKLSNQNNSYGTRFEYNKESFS

[20] = molecular target: NADPH oxidase 5 (Homo sapiens) (UniProt Q96PH1); test: compounds shifting NOX5 Amplex Red fluorescence – cell-based, HEK293-NOX5, NOX inhibitor project, primary screen (AID 1161); details: HEK293-NOX5, ionomycin, 45 min, higher = more signal
Chain of NADPH oxidase 5 (Homo sapiens) (Q96PH1 whole entry, looked up): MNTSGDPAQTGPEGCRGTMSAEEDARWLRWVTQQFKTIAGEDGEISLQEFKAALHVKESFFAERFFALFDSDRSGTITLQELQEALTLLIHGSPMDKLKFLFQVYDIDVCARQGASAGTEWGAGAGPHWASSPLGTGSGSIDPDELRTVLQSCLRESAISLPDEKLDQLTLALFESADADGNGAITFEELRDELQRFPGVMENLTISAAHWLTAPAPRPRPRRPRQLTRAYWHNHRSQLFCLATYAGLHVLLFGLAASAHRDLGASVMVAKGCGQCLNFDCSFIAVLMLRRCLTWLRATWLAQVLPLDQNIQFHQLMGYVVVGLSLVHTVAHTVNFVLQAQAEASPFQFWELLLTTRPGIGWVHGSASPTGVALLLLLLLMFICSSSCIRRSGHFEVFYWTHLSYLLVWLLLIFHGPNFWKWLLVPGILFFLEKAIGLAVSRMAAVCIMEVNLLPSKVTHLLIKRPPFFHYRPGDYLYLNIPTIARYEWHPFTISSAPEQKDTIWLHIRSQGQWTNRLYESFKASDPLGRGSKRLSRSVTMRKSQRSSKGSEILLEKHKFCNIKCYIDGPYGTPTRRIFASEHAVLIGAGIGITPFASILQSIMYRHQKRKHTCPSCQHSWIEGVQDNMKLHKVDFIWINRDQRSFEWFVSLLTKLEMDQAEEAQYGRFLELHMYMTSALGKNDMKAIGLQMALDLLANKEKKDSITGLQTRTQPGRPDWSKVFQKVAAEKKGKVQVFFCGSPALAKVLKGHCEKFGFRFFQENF

Compound | composite z-score [1] | z-score [2] | z-score [3] | z-score [4] | z-score [5] | composite z-score [6] | composite z-score [7] | composite z-score (Torsin-1A (Homo sapiens) [8]) | composite z-score (Torsin-1A (Homo sapiens) [9]) | composite z-score [10] | z-score [11] | composite z-score [12] | z-score [13] | z-score [14] | z-score [15] | z-score [16] | z-score [17] | z-score [18] | z-score [19] | z-score [20]
COCCOC(=O)N1C(=O)[C@@]2(c3cc(C#Cc4ccc(OC)cc4)ccc31)[C@H](C(=O)Nc1nc3ccccc3s1)[C@H]1C(=O)O[C@H](c3ccccc3)[C@H](c3ccccc3)N1[C@@H]2c1ccc(O)cc1 | 0.472 | -3.43 (inactive) | -1.8 (inactive) | -1.83 (inactive) | 0.673 (inactive) | 0.768 | 0.266 | 0.198 | 0.811 | 1.91 | 1.05 (inactive) | 0.703 | 3.75 (inactive) | 0.756 (inactive) | 1.2 (inactive) | 1.22 (inactive) | 0.709 | 1.49 (inactive) | -0.118 (inactive) | 0.791
O=C1O[C@@H](c2ccccc2)[C@@H](c2ccccc2)N2[C@@H](c3ccc(O)cc3)[C@]3(C(=O)Nc4ccc(C#CC5(O)CCCCCC5)cc43)[C@@H](C(=O)NC[C@H](O)c3ccccc3)[C@H]12 | 0.0895 | -1.42 (inactive) | -0.144 (inactive) | -0.606 (inactive) | -0.448 (inactive) | -0.508 | -0.0221 | 0.0581 | -0.135 | 0.217 | -0.557 (inactive) | 0.315 | 0.996 (inactive) | 0.707 (inactive) | 1.08 (inactive) | 0.973 (inactive) | 0.173 | 1.14 (inactive) | 0.441 (inactive) | 0.0466
O=C(NCCCCCNC(=O)/C(Cc1ccccc1)=N/O)OCc1ccccc1 | -0.211 | -1.82 (inactive) | -1.37 (inactive) | 3.77 (inactive) | -1.44 (inactive) | 0.153 | -0.245 | 0.847 | -0.013 | -0.103 | 2 (inactive) | -0.696 | 11 (active) | -0.43 (inactive) | 0.003 (inactive) | -2.25 (inactive) | 1.19 | 0.53 (inactive) | 0.0195 (inactive) | -1.35
COCCCNC(=O)[C@@]1(Cc2ccccc2N=[N+]=[N-])N=C(c2ccc(OCCCO)cc2)O[C@H]1c1ccccc1 | 1.51 | -4.36 (inactive) | -1.31 (inactive) | 0.558 (inactive) | -0.472 (inactive) | -0.459 | 0.0589 | 3.67 | 3.61 | 0.55 | -0.3 (inactive) | 0.535 | 21.5 (active) | 4.21 (inactive) | 1.28 (inactive) | 1.4 (inactive) | 0.796 | -2.06 (inactive) | -0.374 (inactive) | -1.63
C=CCN1C(=O)[C@@]2(CCS(=O)(=O)c3ccccc3)N=C(c3ccc(OCCCO)cc3)O[C@H]2c2ccccc21 | 0.889 | -2.49 (inactive) | 0.369 (inactive) | -0.0808 (inactive) | -1.28 (inactive) | 0.636 | 0.198 | 1.16 | 0.426 | 2.07 | -0.135 (inactive) | 0.235 | 29.9 (active) | 25.2 (active) | 1.73 (inactive) | 6.35 (inactive) | 1.06 | -1.42 (inactive) | 1.35 (inactive) | -0.428
COCCOC(=O)N1C(=O)[C@@]2(c3cc(C#CC4=CCCCC4)ccc31)[C@H](C(=O)N1CCCCCCC1)[C@H]1C(=O)O[C@H](c3ccccc3)[C@H](c3ccccc3)N1[C@@H]2c1ccc(O)cc1 | 0.278 | -4.39 (inactive) | -1.7 (inactive) | -0.815 (inactive) | 0.234 (inactive) | 0.0947 | 0.329 | 0.681 | 0.595 | 1.3 | 1.63 (inactive) | 0.93 | -0.43 (inactive) | -1.2 (inactive) | -1.27 (inactive) | -1.96 (inactive) | 2.44 | 0.67 (inactive) | 0.257 (inactive) | 0.871
C=CCOC(=O)[C@H]1[C@@H]2C(=O)O[C@@H](c3ccccc3)[C@@H](c3ccccc3)N2[C@@H](c2ccc(OCCOC(=O)[C@@H]3C[C@@H]4C(=O)N[C@@H](CCCCNC(C)=O)C(=O)N4[C@@H]3c3ccc(O)cc3)cc2)[C@]12C(=O)Nc1ccc(I)cc12 | 0.804 | -0.257 (inactive) | 0.272 (inactive) | 0.143 (inactive) | 0.236 (inactive) | -0.139 | 0.225 | 1.25 | 1.15 | 2.21 | -0.465 (inactive) | 0.471 | 1.33 (inactive) | 1.52 (inactive) | 3.07 (inactive) | 0.964 (inactive) | -0.621 | 1.08 (inactive) | 0.351 (inactive) | 2.35
COC(=O)[C@@]1(Cc2ccc(OC)cc2)[C@H]2c3cc(C(=O)N(C)C)n(CCO)c3C[C@H]2CN1C(=O)c1ccccc1 | 0.29 | -0.0015 (inactive) | 0.371 (inactive) | -0.182 (inactive) | 1.23 (inactive) | 1.61 | 0.488 | 0.145 | 1.16 | -0.544 | -1.2 (inactive) | 0.564 | 0.845 (inactive) | 0.145 (inactive) | 0.0732 (inactive) | 0.446 (inactive) | -0.775 | 0.331 (inactive) | -1.49 (inactive) | -1.91
